# The list is not random: actives were taken first. Their share in the collection is about 4.1%.
# DAX1 inh-1 – blocks DAX1 repression of SF-1 activated StAR promoter. HEK293T StAR-luciferase reporter, SF-1/DAX-1 repression relief. inhibition, % at 6.8 µM. 1.1% of 370,000 active;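 active means inhibition above the mean over all tested compounds plus 3 SD, cut at about 3.6% in these data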;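 further: 0% = DAX-1 cells with DMSO and 100% = cells lacking DAX-1 with DMSO; higher inhibition means more luminescence from relief of DAX-1 repression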
# DAX1 inh-2 – inhibits human nuclear receptor DAX1; P51843; HEK293 Gal4-DAX1 luciferase reporter, luminescence; inhibition, % at 6.75 µM; 0.99% of 340,000 active;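 active means inhibition above the mean over all tested compounds plus 3 SD, cut at about 4.2% in these data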;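 further: 0% = DAX1-transfected cells with DMSO and 100% = empty-vector control cells with DMSO; inhibition shows as a rise in luminescence from relieved DAX1 repression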
# Target sequence (P51843 207-470 limits assumed): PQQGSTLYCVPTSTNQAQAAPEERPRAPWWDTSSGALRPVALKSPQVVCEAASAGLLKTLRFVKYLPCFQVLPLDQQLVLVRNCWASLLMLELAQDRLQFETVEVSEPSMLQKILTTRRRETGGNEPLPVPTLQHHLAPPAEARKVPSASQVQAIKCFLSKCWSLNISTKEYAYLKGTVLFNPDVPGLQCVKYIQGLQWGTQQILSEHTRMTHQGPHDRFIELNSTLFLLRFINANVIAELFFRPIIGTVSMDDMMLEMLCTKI
# hcDAF-12 act – activators of H. contortus DAF-12 nuclear receptor; HEK293 hcDAF-12 lit1-tk-luc reporter, luminescence; 0% DMSO, 100% Δ7-dafachronic acid; activation, % at 6.8 µM; 1.4% of 370,000 active;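 active means activation above the mean of all tested compounds plus 3 SD, cut at about 5.5% in these data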;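 further: 100% = response to 3 µM Δ7-dafachronic acid high control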
# hgDAF-12 ag – activates the H. glycines DAF-12 receptor ligand-binding domain | HEK293 GAL4-hgDAF12 UAS-luciferase reporter, agonist luminescence; normalized to butyrate control | activation, % at 6.8 µM | 1.8% of 370,000 active;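 active means activation above a cutoff set at the mean of all screened compounds plus 3 SD, cut at about 10% in these data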;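 further: 0% = DMSO wells and 100% = sodium butyrate wells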
# ssDAF12 agonist – S. stercoralis DAF-12 activation, primary screen. HEK293 ssDAF-12/GRIP1 lit1-tk-luc reporter, luminescence; % of 3 µM dafachronic acid response. 1% of 370,000 active. activation, % at 6.8 µM;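 active means activation above the mean over all tested compounds plus 3 SD, cut at about 0.9% in these data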;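 further: 0% = DMSO-only wells and 100% = 3 µM delta7-dafachronic acid wells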
# DAX1 inh confirm – NR0B1 (human) inhibition, confirmation; shares compounds with DAX1 inh-1; HEK293T StAR-promoter luciferase reporter, SF-1/DAX-1 repression; inhibition, % at 6.8 µM; 87% of 2,400 active;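 active means inhibition above the average of every tested compound plus 3 SD, cut at about 3.8% in these data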;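 further: 0% = DAX-1 cells with DMSO and 100% = no DAX-1 control cells with DMSO; active compounds raise luminescence by relieving repression of the StAR reporter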
# SF1 mutant ctr – counter-screen for DAX1 inhibitors: nonselective inhibitors with SF-1 AF2 mutant; shares compounds with DAX1 inh-1; HEK293 StAR-luciferase, luminescence; inhibition, % at 6.8 µM; 78% of 2,400 active; AID 652136;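 active means inhibition above the mean of all tested compounds plus 3 SD, cut at about 3% in these data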;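 further: 0% = DAX-1 transfected cells with DMSO and 100% = cells without DAX-1 with DMSO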
# The depositor's hits bear a star; . = no result given.
SMILES,DAX1 inh-1,DAX1 inh-2,hcDAF-12 act,hgDAF-12 ag,ssDAF12 agonist,others
Cc1cc(N2CCNC[C@@H]2C)ccc1N1CCN[C@@H](C)C1,0.4,.,2.2,-0.3,-1.5,
CCN(CC)C(=O)c1ccc(NC(=O)Nc2ccccc2F)cc1,6.5*,-5.1,5.3,11.1*,-0.4,DAX1 inh confirm=8.9*;SF1 mutant ctr=4.2*
CCc1cc2c(N3CCN(C)CC3)ncnc2s1,0.2,0.1,-0.5,-2.1,-1.1,
OCC[n+]1c2ccccc2nc2ccc(N3CCOCC3)cc21,-0.5,.,-0.3,-1.8,-1.0,
CN1CCN(c2nc3ccccc3c(=O)n2-c2ccccc2)CC1,-0.5,-0.4,0.7,-0.5,-1.5,
C=CCn1c(O)c(C(C)=NCc2cc(OC)cc(OC)c2)c(=O)[nH]c1=O,-1.8,-0.7,-1.7,3.4,-1.6,
CC12CCC(O)CC1CCC1C2CCC2(C)C(C(=O)CO)CCC12 (stereo not drawn),-2.0,.,-1.1,-0.2,-1.6,
CCCCn1c(O)c(C(CC)=NCCc2ccccc2)c(=O)[nH]c1=O,-0.4,0.5,0.2,-2.6,-0.9,
CC(Cc1ccccc1)NC(=O)NC(C)Cc1ccccc1 (stereo not drawn),1.7,1.3,1.7,13.0*,-0.2,
C=CCCC[C@@H]1OC(=O)CNC(=O)C([C@@H](C)CC)NC(=O)[C@@H]2CCCN2C(=O)C([C@@H](C)CC)OC(=O)[C@H](Cc2ccccc2)N(C)C(=O)[C@H](C(C)C)NC(=O)C1(C)C (stereo partly drawn),0.0,.,-1.3,-2.1,-1.0,
CCCCn1c(O)c(C(=O)/C=C/c2c[nH]c3ccccc23)c(=O)[nH]c1=O,0.3,0.9,6.0*,-1.7,-0.9,
CCN(CC)C(=O)c1ccc(NC(=O)CCCSc2ccccc2)cc1,-0.2,0.1,0.1,0.0,-1.8,
OC12CCCCC1C(c1ccccc1)NCC2 (stereo not drawn),-0.1,4.3*,-0.5,3.7,-1.2,
CC/C(=N\Nc1cccc2ccccc12)c1c(O)[nH]c(=O)[nH]c1=O,-0.8,-2.5,1.9,1.3,1.3*,
CC1C2Cc3ccc(O)cc3C1(C)CCN2CC1CC1 (stereo not drawn),1.6,.,-0.3,-5.1,-0.9,
O=c1[nH]cnc2nc(-c3ccc(N(CCCl)CCCl)cc3)[nH]c12,5.5*,0.7,2.2,7.7,-0.7,DAX1 inh confirm=10.6*;SF1 mutant ctr=0.0
COc1cccc(OCc2cc(C(=O)N3C[C@H]4C[C@@H](C3)c3cccc(=O)n3C4)no2)c1,1.1,3.3,5.6*,12.9*,1.5*,
O=c1[nH]c(=S)n(Cc2ccc(F)cc2)c(O)c1/C=N/N1CCCCCC1,0.5,-0.9,1.0,-0.4,-0.8,
O=C(Cn1cc(C(=O)c2ccccc2F)c2ccccc21)NC1CC1,-1.6,-0.2,-2.8,-5.1,-1.6,
CN(C)C(=O)Oc1ccc(OCc2nc3ccccc3[nH]2)cc1,2.9,-1.8,3.0,11.1*,-0.2,
CCN1CCN(c2ncnc3ccc(Br)cc23)CC1,-0.4,4.4*,-1.1,5.1,-0.9,
CC/C(=N\Nc1ccccc1)c1c(O)[nH]c(=O)[nH]c1=O,0.5,2.0,1.1,2.2,-1.2,
O=C(CN1CCCCC1)c1cccc(Br)c1,-0.2,0.6,-0.7,-1.5,-0.9,
CCCCCn1c(=O)c(C(=O)Nc2ccccc2)c(O)c2ccccc21,0.1,-0.5,7.8*,0.5,-0.3,
CNC(=O)c1cccn(Cc2ccc(C(F)(F)F)cc2)c1=O,-0.7,1.0,0.1,-3.6,2.4*,
SMILES,DAX1 inh-1,DAX1 inh-2,hcDAF-12 act,hgDAF-12 ag,ssDAF12 agonist,others
CCC(C)C1NC(=O)C2CCCN2C(=O)C(CC(C)C)OC(=O)CCNC(=O)C(C)N(C)C(=O)C(C(C)C)N(C)C1=O (stereo not drawn),3.7*,0.0,-2.1,-8.8,-1.4,
CC(=O)N1c2ccccc2C(c2ccccc2)=NCC1C(=O)NC1CCCCC1 (stereo not drawn),-3.8,.,-2.0,2.2,0.0,
CC(=O)NCC1=C(c2ccc(S(C)(=O)=O)cc2)C[C@@H]2CC[C@H]1N2CCOc1ccccc1,0.4,.,-1.6,4.1,-1.0,
COc1ccc(Cc2cn(C)c(N)n2)cc1,-0.3,.,-0.2,-0.2,-0.8,
CCOC(=O)CC(SP1(=S)OCC2(CC=CCC2)CO1)C(=O)OCC (stereo not drawn),3.9*,-0.3,0.7,-3.4,-1.0,
CC(C)C[C@H]1COc2cccc(N3CCN(C)CC3)c2S(=O)(=O)N1,4.2*,.,-1.1,1.3,-1.1,
CC(Cc1ccccc1)NC(=O)c1ccc(N)cc1 (stereo not drawn),0.9,4.8*,2.9,8.6,0.6,
CN1CCN(C(=O)COc2ccc3ccccc3c2)CC1,-0.3,0.0,0.6,2.9,0.1,
COc1ccc2c(C)c(CCC(=O)N3C[C@H]4C[C@@H](C3)c3cccc(=O)n3C4)c(=O)oc2c1,0.5,5.7*,-1.7,3.8,-0.9,
CN1CCN(C(=O)COc2ccc(-c3nc4ccccc4s3)cc2)CC1,3.9*,-4.2,4.8,11.4*,-0.3,
O=C(CN1CCCCC1)c1ccc2c(c1)OCO2,-0.2,5.6*,0.1,1.1,-0.1,
CN(C)C(=O)Oc1ccc(OC(=O)N(C)C)cc1,-0.2,0.1,-0.2,2.2,-1.1,
C[C@@H]1CNCCN1c1ccc(N2CC[C@@H](O)C2)c(C#N)c1,1.0,.,-2.4,4.4,-1.1,
CN(C)C1=C(C#N)C(c2ccccc2)=NP(N(C)C)(N(C)C)=N1,-0.3,0.8,-0.7,-1.5,-1.6,
NCCNc1ccc([N+](=O)[O-])c2cccnc12,0.6,6.0*,2.2,5.9,-1.7,
CC(C)NS(=O)(=O)c1ccc(OCC(=O)N2CCN(C)CC2)cc1,-0.2,4.4*,-0.5,5.8,-0.9,
c1ccc2[nH]c(CCN3CCCCC3)nc2c1,0.3,0.3,-1.2,-2.6,-0.6,
CCCCn1c(=O)c(C(=O)NCCc2ccccc2)c(O)c2ccccc21,-0.1,5.1*,-2.1,0.8,-1.9,
c1ccc2oc(-c3ccc4c(c3)CNCc3cnnn3-4)cc2c1,5.0*,.,-0.1,9.4,-0.2,DAX1 inh confirm=7.0*;SF1 mutant ctr=4.6*
CC(C)(C)n1nnnc1C1CN=C(c2ccccc2)c2cc(Cl)ccc2N1 (stereo not drawn),0.1,.,-1.6,1.5,-1.3,
Cc1ccc(C(=O)Nc2ccc(-n3ccnc3P(=O)(O)c3ccccc3)cc2)cc1,0.1,1.2,-0.2,-1.8,-0.5,
COc1ccc(NP2(=O)OCC(C)(N)CO2)cc1 (stereo not drawn),0.3,-0.2,0.5,3.9,-1.1,
CC(C)(C)n1nnnc1C1CN=C(c2ccccc2)c2ccccc2N1 (stereo not drawn),0.9,.,0.8,10.8*,-0.7,

# High-throughput results deposited in PubChem by The Scripps Research Institute Molecular Screening Center.
